Here are results for five compounds from PubChem BioAssay.

Each structure is given as a SMILES string. Records with an inconclusive call do not appear. Active and inactive are the calls of the source.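 How the source made its calls, unless noted: active means aptamer binding inhibition above 30%, about 3 SD of noise from non-fluorescent compounds; inactive means inhibition at or below 30%.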

Assay [1] in a line: yeast TOR pathway RPL19A-GFP modulators, primary screen, cell-based, S. cerevisiae, multiplex flow cytometry (AID 1862; in the data active means percent of DMSO control GFP below about 86%;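 further: lower values mimic rapamycin by blocking the RPL19A rise seen in DMSO cells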). As to conditions: S. cerevisiae RPL19A-GFP strain, flow cytometry fluorescence, 3 h; at 10 µM; stronger effect = lower value. Background: Flow cytometry measures light scatter and fluorescence of single cells or particles in a stream.
Assay [2] in a line: modulators of MEP2-GFP levels in yeast, primary screen, S. cerevisiae, multiplex flow cytometry (AID 1867;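 active means GFP response, as percent of the DMSO control, above the screen-wide mean plus 3 SD, about 139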;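 further: median GFP channel fluorescence of barcode-gated MEP2-GFP cells measured by flow cytometry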). As to conditions: S. cerevisiae MEP2-GFP strain, 3 h, at 10 µM, stronger effect = higher value, 100% means same as DMSO wells.
A short description of assay [3]: modulators of CIT2-GFP expression in yeast, primary screen, S. cerevisiae, GFP fusion, multiplex flow cytometry (AID 1870;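 active means percent response above a set limit, the screen-wide mean plus 3 SD, cut at about 130% in these data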;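 further: barcoded CIT2-GFP strain pooled with four other GFP strains with rapamycin as positive control; median GFP fluorescence per well over plate mean of DMSO wells so 100% = DMSO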). As to conditions: 3 h, at 10 µM, stronger effect = higher value.
Assay [4] can be described thus: modulators of LAP4-GFP expression in yeast, primary screen, S. cerevisiae, multiplex flow cytometry (AID 1873;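 active means GFP signal, as percent of the solvent control, above the screen mean plus 3 SD, about 149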). As to conditions: 3 h, at 10 µM, stronger effect = higher value.
Assay [5] is described as follows: modulators of AGP1-GFP expression in yeast TOR pathway, primary screen, cell-based, multiplex flow cytometry, S. cerevisiae (AID 1887;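 active means GFP signal above the screen-wide mean plus 3 SD, that is over about 124.5% of the solvent control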;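 further: AGP1-GFP fusion strain of S. cerevisiae within a five-strain barcoded multiplex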). As to conditions: 3 h, at 10 µM, stronger effect = higher value.
The nature of assay [6]: inhibitors of CD8+ T cell-vesicle binding, pilot screen, LFA-1/ICAM-1 modulator project, MLPCN validation set, flow cytometry (AID 2523;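 active means response below a set limit, under 55% cells CD8-positive and vesicle-bound, and CD8 cells' 90th-percentile brightness under 279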;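 on vesicle binding response: mean PE anti-B7-1 fluorescence of CD8+ cells relative to row control; 100% = QL9-loaded vesicles with DMSO vehicle in the same plate row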). As to conditions: 2C mouse CD8+ T cells, at 7 µM, stronger effect = lower value; double positive events: measured here: CD8+/vesicle+ event percentage.
In assay [7] the target is Integrin beta-1 (Homo sapiens) + Integrin alpha-4 (Homo sapiens) (UniProt P13612+P05556). As to the kind of experiment: inhibition of HUTS-21 binding to VLA-4, pilot screen, VLA-4 allosteric modulator project, U937 cells, HUTS-21 mAb, flow cytometry, validation set (AID 2674;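 active means inhibition above 50%, about 3 SD of the validation set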;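 further: antibody binding induced by the VLA-4 ligand LDV present at three times its Kd; 0% = LDV ligand with antibody and no compound and 100% = antibody without LDV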). As to conditions: HUTS-21 LIBS mAb binding, at 6.7 µM, stronger effect = higher value, binding induced by LDV ligand.
Chain of Integrin beta-1 (Homo sapiens) + Integrin alpha-4 (Homo sapiens) (P05556 whole entry, looked up): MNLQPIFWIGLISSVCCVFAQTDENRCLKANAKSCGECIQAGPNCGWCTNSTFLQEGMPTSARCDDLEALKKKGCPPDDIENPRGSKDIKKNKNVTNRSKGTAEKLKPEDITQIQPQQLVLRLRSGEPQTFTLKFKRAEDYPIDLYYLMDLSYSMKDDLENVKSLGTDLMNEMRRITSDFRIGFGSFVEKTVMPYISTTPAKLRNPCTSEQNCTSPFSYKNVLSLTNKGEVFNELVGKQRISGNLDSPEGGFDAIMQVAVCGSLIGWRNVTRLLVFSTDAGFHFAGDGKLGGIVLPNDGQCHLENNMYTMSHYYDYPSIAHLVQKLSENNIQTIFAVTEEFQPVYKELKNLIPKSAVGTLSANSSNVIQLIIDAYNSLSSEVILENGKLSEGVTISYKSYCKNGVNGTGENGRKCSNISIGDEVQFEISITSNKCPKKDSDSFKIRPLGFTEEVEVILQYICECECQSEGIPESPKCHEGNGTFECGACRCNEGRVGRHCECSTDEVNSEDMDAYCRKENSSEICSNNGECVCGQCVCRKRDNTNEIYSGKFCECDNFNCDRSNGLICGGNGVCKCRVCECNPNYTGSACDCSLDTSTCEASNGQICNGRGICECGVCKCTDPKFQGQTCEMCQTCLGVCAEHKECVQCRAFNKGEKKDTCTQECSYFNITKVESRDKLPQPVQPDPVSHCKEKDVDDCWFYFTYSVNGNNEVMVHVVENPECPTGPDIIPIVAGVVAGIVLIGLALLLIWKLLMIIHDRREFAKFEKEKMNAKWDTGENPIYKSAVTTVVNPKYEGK
Chain of Integrin beta-1 (Homo sapiens) + Integrin alpha-4 (Homo sapiens) (P13612 whole entry, looked up): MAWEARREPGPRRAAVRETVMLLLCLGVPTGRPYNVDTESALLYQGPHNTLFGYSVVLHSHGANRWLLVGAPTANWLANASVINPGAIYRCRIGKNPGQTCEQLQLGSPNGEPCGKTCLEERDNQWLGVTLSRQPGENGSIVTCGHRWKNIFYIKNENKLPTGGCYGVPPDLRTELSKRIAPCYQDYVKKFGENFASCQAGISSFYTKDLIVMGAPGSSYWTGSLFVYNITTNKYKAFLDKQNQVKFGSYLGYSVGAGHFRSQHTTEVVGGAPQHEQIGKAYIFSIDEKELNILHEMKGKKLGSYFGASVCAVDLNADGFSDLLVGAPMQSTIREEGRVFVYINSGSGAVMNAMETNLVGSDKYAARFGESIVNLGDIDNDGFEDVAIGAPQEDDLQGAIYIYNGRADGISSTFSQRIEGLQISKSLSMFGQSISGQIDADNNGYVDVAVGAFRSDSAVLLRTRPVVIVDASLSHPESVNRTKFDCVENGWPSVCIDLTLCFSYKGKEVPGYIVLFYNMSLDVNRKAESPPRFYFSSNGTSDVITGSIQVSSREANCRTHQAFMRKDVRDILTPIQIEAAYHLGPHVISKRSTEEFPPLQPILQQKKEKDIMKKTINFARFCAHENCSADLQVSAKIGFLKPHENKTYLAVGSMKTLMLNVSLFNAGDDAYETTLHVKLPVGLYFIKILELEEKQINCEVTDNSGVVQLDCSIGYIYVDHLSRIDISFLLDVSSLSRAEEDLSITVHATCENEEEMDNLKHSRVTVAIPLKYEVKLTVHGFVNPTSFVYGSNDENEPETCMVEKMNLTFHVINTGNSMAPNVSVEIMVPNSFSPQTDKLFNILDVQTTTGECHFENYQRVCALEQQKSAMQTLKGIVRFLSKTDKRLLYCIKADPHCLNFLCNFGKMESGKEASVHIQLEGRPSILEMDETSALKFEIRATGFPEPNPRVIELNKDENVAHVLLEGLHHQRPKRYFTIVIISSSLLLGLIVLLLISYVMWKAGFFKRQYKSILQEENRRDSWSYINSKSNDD

A short description of assay [8]: superoxide lowering in aged yeast cells, pilot screen, validation compound set (AID 2706;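 active means superoxide response below 65% of plate, a cut near 3 SD across the whole screen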;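 further: yeast exposed to compound for one week at 30 degrees C before staining; 100% = mean of all compound wells on the same plate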). As to conditions: S. cerevisiae aging, superoxide DHE fluorescence; at 10 µM; stronger effect = lower value.
Assay [9] has as its target Beta-adrenergic receptor kinase 1 (Homo sapiens) (UniProt P25098). Nature of the assay: GRK2 binders displacing RNA aptamer, biochemical, validation, human GRK2, bead flow cytometry (AID 488806). As to conditions: bead-bound GRK2, FAM-aptamer displacement, at 10 µM, stronger effect = higher value.
Assay [10] concerns the target Beta-2 adrenergic receptor (Homo sapiens) (UniProt P07550). As to the kind of experiment: beta2AR agonists driving receptor internalization, pilot screen, cell-based, FAP fluorogen, flow cytometry, validation set (AID 504459;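 active means percent response above 42, roughly 3 SD of non-fluorescent test compounds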;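 further: agonist-driven loss of surface beta2AR via internalization measured by FAP dye flow cytometry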). As to conditions: Am2.2-beta2AR cells, FAP surface receptor flow cytometry; at 10 µM; stronger effect = higher value.
For assay [11], the target named is AP-2 complex subunit beta (Homo sapiens) (UniProt P63010). As to the kind of experiment: inhibitors of arrestin peptide binding to AP2, pilot screen, biochemical, validation set, GST-AP2 beads, flow cytometry (AID 504541;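 active means inhibition above 54%, about 3 SD of non-fluorescent compounds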;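 further: AP2 carries R879A mutation and is captured from E. coli lysate; bead-bound FITC arrestin peptide fluorescence measuring arrestin peptide binding to AP2; 0% = DMSO wells and 100% = excess unlabeled arrestin peptide control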). As to conditions: FITC arrestin peptide, at 10 µM, stronger effect = higher value, AP2 beta2 appendage fragment, R879A mutant.
Chain of AP-2 complex subunit beta (Homo sapiens) (P63010 whole entry, looked up, the tested form may be a part, one chain of several): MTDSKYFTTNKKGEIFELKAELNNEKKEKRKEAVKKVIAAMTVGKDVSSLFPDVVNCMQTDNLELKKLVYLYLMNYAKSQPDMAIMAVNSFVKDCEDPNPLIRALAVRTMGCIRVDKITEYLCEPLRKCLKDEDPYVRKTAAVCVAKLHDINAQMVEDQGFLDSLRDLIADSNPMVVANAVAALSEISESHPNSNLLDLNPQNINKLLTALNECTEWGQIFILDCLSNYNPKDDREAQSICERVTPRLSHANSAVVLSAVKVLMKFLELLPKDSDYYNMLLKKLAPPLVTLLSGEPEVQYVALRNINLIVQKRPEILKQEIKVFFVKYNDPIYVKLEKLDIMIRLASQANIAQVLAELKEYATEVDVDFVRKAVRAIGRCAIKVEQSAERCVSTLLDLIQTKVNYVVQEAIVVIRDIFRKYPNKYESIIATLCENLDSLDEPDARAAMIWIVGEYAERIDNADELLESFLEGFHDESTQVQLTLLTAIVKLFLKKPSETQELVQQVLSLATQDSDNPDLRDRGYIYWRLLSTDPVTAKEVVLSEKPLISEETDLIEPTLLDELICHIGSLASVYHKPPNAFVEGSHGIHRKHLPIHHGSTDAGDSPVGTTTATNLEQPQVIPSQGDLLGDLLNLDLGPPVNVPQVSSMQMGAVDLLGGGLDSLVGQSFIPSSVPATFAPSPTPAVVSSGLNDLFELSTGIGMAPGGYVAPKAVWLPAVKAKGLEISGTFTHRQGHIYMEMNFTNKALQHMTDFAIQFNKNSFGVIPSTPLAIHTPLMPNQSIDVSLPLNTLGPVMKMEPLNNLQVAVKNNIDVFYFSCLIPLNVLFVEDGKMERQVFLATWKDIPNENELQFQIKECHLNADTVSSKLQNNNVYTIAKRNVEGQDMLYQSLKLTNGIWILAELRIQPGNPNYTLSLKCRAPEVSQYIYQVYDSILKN
Assay [12] can be described thus: yeast V-ATPase proton transport modulators, S. cerevisiae, pHLuorin, HTS validation (AID 504600; in the data active means response above about 15%;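 further: plate controls were DMSO for no effect and reference compound for full effect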). As to conditions: S. cerevisiae pHLuorin cytosolic pH, at 10 µM, stronger effect = higher value.
The test system of assay [13] is anti-desmoglein-3 scFv antibody binding to human DSG3. As to the kind of experiment: inhibitors of anti-DSG3 scFv binding to DSG3, pilot screen, biochemical, validation compound set, bead-based, flow cytometry (AID 588368;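 active means binding below the plate cutoff, the plate median minus 3 SD, with a reading above zero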;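 further: signal is the median channel fluorescence of bead-bound GFP antibody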). As to conditions: Protein G beads, DSG3-Fc, scFv-GFP binding, at 10 µM, stronger effect = lower value.
Assay [14] is described as follows: inhibitors of fungal efflux pumps CDR1, CDR2, MDR1, pilot screen, validation compound set, multiplex, phenotypic (AID 588506;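 active means efflux inhibition above 0.42, the validation set average plus 4 SD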;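 further: Nile Red retained in cells so higher fluorescence means more efflux inhibition; 0 = negative control wells and 1 = enniatin B 25 µM full block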). As to conditions: S. cerevisiae pump-expressing triplex, Nile Red efflux flow cytometry; at 10 µM; stronger effect = higher value; the pumps come from Candida albicans.
For assay [15], the target named is ATP-binding cassette sub-family B member 6 (Homo sapiens) (UniProt Q9NP58). As to the kind of experiment: ABCB6 transporter inhibitors, pilot screen, K562-ABCB6 cells, flow cytometry, validation set (AID 588550;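 active means inhibition above the screen-wide mean plus 3 SD, about 51%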;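 further: 0% = DMSO wells and 100% = benzethonium chloride 70 µM positive control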). As to conditions: K562-ABCB6 porphyrin accumulation, 1 h, at 10 µM, stronger effect = higher value.
Chain of ATP-binding cassette sub-family B member 6 (Homo sapiens) (Q9NP58 whole entry, looked up): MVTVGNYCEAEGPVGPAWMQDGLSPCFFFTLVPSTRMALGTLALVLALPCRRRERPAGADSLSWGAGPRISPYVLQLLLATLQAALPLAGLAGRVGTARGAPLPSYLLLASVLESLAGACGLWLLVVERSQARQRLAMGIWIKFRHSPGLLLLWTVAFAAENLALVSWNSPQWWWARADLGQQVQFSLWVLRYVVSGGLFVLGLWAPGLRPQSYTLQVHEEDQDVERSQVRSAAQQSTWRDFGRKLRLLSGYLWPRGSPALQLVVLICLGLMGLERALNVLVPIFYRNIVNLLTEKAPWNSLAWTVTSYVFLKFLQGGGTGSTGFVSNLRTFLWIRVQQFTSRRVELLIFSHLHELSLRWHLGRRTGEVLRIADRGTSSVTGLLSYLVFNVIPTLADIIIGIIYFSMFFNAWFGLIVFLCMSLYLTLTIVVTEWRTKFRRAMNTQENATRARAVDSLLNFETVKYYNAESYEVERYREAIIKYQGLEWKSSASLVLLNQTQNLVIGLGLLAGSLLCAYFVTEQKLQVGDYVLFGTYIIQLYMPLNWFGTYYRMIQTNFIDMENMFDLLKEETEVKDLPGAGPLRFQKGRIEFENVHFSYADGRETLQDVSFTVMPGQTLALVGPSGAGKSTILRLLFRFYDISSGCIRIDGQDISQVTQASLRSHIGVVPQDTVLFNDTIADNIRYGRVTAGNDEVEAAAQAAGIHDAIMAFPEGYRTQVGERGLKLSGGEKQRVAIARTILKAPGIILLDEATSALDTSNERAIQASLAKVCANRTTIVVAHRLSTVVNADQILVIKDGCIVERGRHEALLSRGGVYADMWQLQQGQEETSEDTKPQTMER
Assay [16] can be described thus: promoters of myeloid differentiation in arrested cells, primary screen, cell-based, GFP/MAC1 double positive, flow cytometry, validation set (AID 588685;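 active means differentiation response of at least 50%, scaled between solvent and reference control, from cells with both markers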;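 further: compound exposure lasts four days before antibody staining and flow analysis; 0% = DMSO wells and 100% = 5 µM fulvestrant positive control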). As to conditions: ER-HoxA9 marrow cells, stronger effect = higher value, normalized: vehicle 0, fulvestrant 100.

Chain of Beta-adrenergic receptor kinase 1 (Homo sapiens) (P25098 whole entry, looked up): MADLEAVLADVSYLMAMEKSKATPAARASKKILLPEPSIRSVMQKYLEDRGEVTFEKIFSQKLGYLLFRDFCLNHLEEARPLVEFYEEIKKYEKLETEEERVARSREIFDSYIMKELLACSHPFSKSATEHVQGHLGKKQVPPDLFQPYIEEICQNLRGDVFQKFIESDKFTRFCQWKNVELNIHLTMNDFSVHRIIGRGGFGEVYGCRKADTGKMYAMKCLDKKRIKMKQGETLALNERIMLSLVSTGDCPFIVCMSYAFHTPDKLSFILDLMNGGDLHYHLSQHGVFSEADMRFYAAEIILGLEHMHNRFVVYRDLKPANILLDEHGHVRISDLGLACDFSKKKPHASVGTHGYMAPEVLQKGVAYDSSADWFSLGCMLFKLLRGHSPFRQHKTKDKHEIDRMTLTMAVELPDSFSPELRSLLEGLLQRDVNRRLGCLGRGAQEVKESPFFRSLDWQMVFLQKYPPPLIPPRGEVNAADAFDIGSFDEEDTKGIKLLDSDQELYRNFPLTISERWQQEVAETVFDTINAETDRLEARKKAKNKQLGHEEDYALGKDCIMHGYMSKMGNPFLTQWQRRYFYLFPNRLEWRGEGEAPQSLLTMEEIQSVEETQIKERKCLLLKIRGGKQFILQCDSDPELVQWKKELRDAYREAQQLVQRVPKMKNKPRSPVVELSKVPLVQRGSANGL
Chain of Beta-2 adrenergic receptor (Homo sapiens) (P07550 whole entry, looked up): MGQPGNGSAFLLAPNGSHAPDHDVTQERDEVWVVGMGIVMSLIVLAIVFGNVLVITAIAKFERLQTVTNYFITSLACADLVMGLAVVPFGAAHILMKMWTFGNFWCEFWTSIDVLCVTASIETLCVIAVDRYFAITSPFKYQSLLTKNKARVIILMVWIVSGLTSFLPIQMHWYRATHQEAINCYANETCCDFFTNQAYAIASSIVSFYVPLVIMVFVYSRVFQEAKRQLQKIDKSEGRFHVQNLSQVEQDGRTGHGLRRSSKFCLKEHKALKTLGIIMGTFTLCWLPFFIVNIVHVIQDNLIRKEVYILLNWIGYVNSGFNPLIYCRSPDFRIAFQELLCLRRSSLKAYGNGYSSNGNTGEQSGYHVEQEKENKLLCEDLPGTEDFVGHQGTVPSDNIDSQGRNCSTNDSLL

Consider `Cc1nc2ccccn2c(=O)c1CCN1CCC(C(=O)c2ccc(F)cc2)CC1`, for which, in assay [1], the percent of DMSO control GFP was 103% (inactive). Further, the GFP response vs DMSO in assay [2] is 105% (inactive); in [4], 101% (inactive). Also, the percent response of DMSO control in [3] was 104% (inactive). Also, the GFP response, % of DMSO in [5] was 104% (inactive). Also, in [6], the double positive events is 56.6%. Besides, the vesicle binding response in assay [6] is 166% (inactive). For the same compound, the inhibition (as a rule, the change of the read-out against control, counted positive when it falls) in assay [7] is -26.6% (inactive); in assay [11], 51.2% (inactive); in [15], 2% (inactive). Also, the superoxide response (% of plate) in assay [8] was 95.8% (inactive). For the same compound, in [9], the aptamer binding inhibition was 0% (inactive). The response in assay [10] was -22.4% (inactive); in assay [12] it was -1.11% (inactive). The binding (% of control) in [13] is 106% (inactive). In assay [14], the efflux inhibition (fraction of control) is -0.025 (inactive). Moreover, the differentiation response in [16] is -10.4% (inactive).

On to `C[C@H](CCC(=O)O)[C@H]1CC[C@H]2[C@@H]3C(=O)C[C@@H]4CC(=O)CC[C@]4(C)[C@H]3CC(=O)[C@]12C`, for which, in assay [1], the percent of DMSO control GFP is 99.3% (inactive). Moreover, the results for the GFP response vs DMSO in assay [2] and in [4] were 105% (inactive) and 120% (inactive), respectively. Further, the percent response of DMSO control in assay [3] is 101% (inactive). Besides, the GFP response, % of DMSO in assay [5] was 119% (inactive). In addition, the double positive events in assay [6] stood at 57.7%. Moreover, the vesicle binding response in assay [6] is 220% (inactive). Moreover, the inhibition was 22.7% (inactive) in assay [7], 10.1% (inactive) in [11] and 0% (inactive) in [15]. Further, the superoxide response (% of plate) in assay [8] was 95.4% (inactive). Further, the aptamer binding inhibition in [9] is 4% (inactive). Also, the response was -23.4% (inactive) in [10] and -2.4% (inactive) in assay [12]. For the same compound, in [13], the binding (% of control) is 109% (inactive). Further, in assay [14], the efflux inhibition (fraction of control) is -0.09 (inactive). Besides, the differentiation response in [16] is -11.9% (inactive).

Regarding `COC(=O)[C@H]1[C@H]2C[C@@H]3c4[nH]c5cc(OC)ccc5c4CCN3C[C@H]2C[C@@H](OC(=O)c2ccc(N)cc2)[C@@H]1OC`, the percent of DMSO control GFP in [1] was 105% (inactive). The GFP response vs DMSO in assay [2] was 98.3% (inactive); in assay [4] it was 94% (inactive). Also, in assay [3], the percent response of DMSO control was 111% (inactive). In addition, the GFP response, % of DMSO in assay [5] was 102% (inactive). For the same compound, the double positive events in [6] is 64.5%. Also, the vesicle binding response in assay [6] is 828% (inactive). The inhibition was -393% (inactive) in [7], -1.6% (inactive) in assay [11] and -53% (inactive) in assay [15]. Moreover, in assay [8], the superoxide response (% of plate) is 97% (inactive). Also, the aptamer binding inhibition in assay [9] was 3% (inactive). The results for the response in [10] and in [12] were -18.1% (inactive) and -2.37% (inactive), respectively. For the same compound, the binding (% of control) in [13] is 104% (inactive). Besides, in [14], the efflux inhibition (fraction of control) was -0.17 (inactive). In addition, in assay [16], the differentiation response was 0.24% (inactive).

Regarding `NC[C@H]1O[C@H](O[C@H]2[C@H](O)[C@@H](O[C@H]3O[C@H](CO)[C@@H](O)[C@H](N)[C@H]3O)[C@H](N)C[C@@H]2N)[C@H](N)C[C@@H]1O`, the percent of DMSO control GFP in assay [1] was 101% (inactive). The GFP response vs DMSO in assay [2] is 102% (inactive); in assay [4], 109% (inactive). Besides, in assay [3], the percent response of DMSO control is 95.1% (inactive). For the same compound, the GFP response, % of DMSO in assay [5] is 110% (inactive). Also, in assay [6], the double positive events was determined as 63.2%. In assay [6], the vesicle binding response was 273% (inactive). In addition, the inhibition in [7] was 12.5% (inactive); in assay [11] it was -4.09% (inactive); in assay [15], 2% (inactive). Besides, in assay [8], the superoxide response (% of plate) was 110% (inactive). In addition, the aptamer binding inhibition in assay [9] was 3% (inactive). Also, the response in [10] is -5.14% (inactive); in assay [12], -21.1% (inactive). Further, the binding (% of control) in assay [13] is 109% (inactive). Moreover, the efflux inhibition (fraction of control) in assay [14] is 0.04 (inactive). In [16], the differentiation response was -7.94% (inactive).

Take `O=c1nc2sc3ccccc3n2c(=O)n1-c1ccc(Cl)cc1`: the percent of DMSO control GFP in [1] is 105% (inactive). Besides, the values for the GFP response vs DMSO in assay [2] and in assay [4] were 97.2% (inactive) and 96.6% (inactive), respectively. In assay [3], the percent response of DMSO control was 108% (inactive). Moreover, the GFP response, % of DMSO in assay [5] is 99.7% (inactive). In assay [6], the double positive events was 64.1%. Further, in assay [6], the vesicle binding response is 232% (inactive). Further, the inhibition is -12.9% (inactive) in assay [7], -5.72% (inactive) in assay [11] and 11% (inactive) in [15]. Moreover, the superoxide response (% of plate) in [8] is 110% (inactive). For the same compound, in assay [9], the aptamer binding inhibition was -3% (inactive). Besides, the results for the response in assay [10] and in assay [12] were -10.3% (inactive) and 1.03% (inactive), respectively. Also, the binding (% of control) in assay [13] was 96.4% (inactive). In addition, in assay [14], the efflux inhibition (fraction of control) was -0.14 (inactive). Besides, in assay [16], the differentiation response is 3.18% (inactive).
